DAX1 inh-1 = NR0B1 (DAX1) inhibition; inhibition, % at 6.75 µM; AID 504766; 340,000 tested, 0.99% active; HEK293 Gal4-DAX1 luciferase reporter, luminescence; P51843;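 active means inhibition above the mean over all tested compounds plus 3 SD, cut at about 4.2% in these data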;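 further: 0% = DAX1-transfected cells with DMSO and 100% = empty-vector control cells with DMSO; inhibition shows as a rise in luminescence from relieved DAX1 repression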
Target sequence (P51843 207-470 limits assumed): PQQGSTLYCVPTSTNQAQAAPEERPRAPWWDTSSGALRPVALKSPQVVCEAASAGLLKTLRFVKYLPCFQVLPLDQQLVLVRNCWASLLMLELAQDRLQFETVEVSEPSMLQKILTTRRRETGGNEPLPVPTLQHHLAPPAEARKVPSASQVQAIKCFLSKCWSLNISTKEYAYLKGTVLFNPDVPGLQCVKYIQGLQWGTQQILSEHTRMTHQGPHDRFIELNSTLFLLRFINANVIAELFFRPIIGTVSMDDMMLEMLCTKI
hcDAF-12 act = H. contortus DAF-12 activation, primary screen | HEK293 hcDAF-12 lit1-tk-luc reporter, luminescence; 0% DMSO, 100% Δ7-dafachronic acid | activation, % at 6.8 µM | 370,000 tested, 1.4% active;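 active means activation above the mean of all tested compounds plus 3 SD, cut at about 5.5% in these data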;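 further: 100% = response to 3 µM Δ7-dafachronic acid high control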
DAX1 inh-2 = blocks DAX1 repression of SF-1 activated StAR promoter | HEK293T StAR-luciferase reporter, SF-1/DAX-1 repression relief | inhibition, % at 6.8 µM | 370,000 tested, 1.1% active | AID 652010;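 active means inhibition above the mean over all tested compounds plus 3 SD, cut at about 3.6% in these data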;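 further: 0% = DAX-1 cells with DMSO and 100% = cells lacking DAX-1 with DMSO; higher inhibition means more luminescence from relief of DAX-1 repression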
ssDAF12 agonist = S. stercoralis DAF-12 activation, primary screen; HEK293 ssDAF-12/GRIP1 lit1-tk-luc reporter, luminescence; % of 3 µM dafachronic acid response; 370,000 tested, 1% active; activation, % at 6.8 µM;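 active means activation above the mean over all tested compounds plus 3 SD, cut at about 0.9% in these data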;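 further: 0% = DMSO-only wells and 100% = 3 µM delta7-dafachronic acid wells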
hgDAF-12 ag = activates the H. glycines DAF-12 receptor ligand-binding domain; HEK293 GAL4-hgDAF12 UAS-luciferase reporter, agonist luminescence; normalized to butyrate control; activation, % at 6.8 µM; 370,000 tested, 1.8% active; AID 687014;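 active means activation above a cutoff set at the mean of all screened compounds plus 3 SD, cut at about 10% in these data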;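 further: 0% = DMSO wells and 100% = sodium butyrate wells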
Active calls of the source: *. Sampled rows, rich in hits. Any-hit rate of the full collection: about 4.1%.

For C(=NOCCc1ccccc1)c1ccccn1 the results were DAX1 inh-1 2, hcDAF-12 act 0, DAX1 inh-2 2, ssDAF12 agonist 0 and hgDAF-12 ag 7.
COC(=O)[C@H]1Cc2c([nH]c3ccccc23)[C@H](c2ccccc2)N1 was read as DAX1 inh-1 1, hcDAF-12 act 6.4*, DAX1 inh-2 0, ssDAF12 agonist 0 and hgDAF-12 ag 0.
Screening O=C(N/N=C/c1ccc(O)cc1)c1cc(C23CC4CC(CC(C4)C2)C3)[nH]n1 returned DAX1 inh-1 -1, hcDAF-12 act -1, DAX1 inh-2 1, ssDAF12 agonist 1.0* and hgDAF-12 ag 1.
Screening O=C(NC(=S)NC1CCC(O)CC1)c1ccco1 (configuration not stated) returned DAX1 inh-1 0, hcDAF-12 act -1, DAX1 inh-2 4.1*, ssDAF12 agonist -1 and hgDAF-12 ag 4.
For Cc1ccc(OCC(O)CN2C(=O)NC(C)(C)C2=O)cc1C (configuration not stated) the results were DAX1 inh-1 -1, hcDAF-12 act 0, DAX1 inh-2 -1, ssDAF12 agonist -1 and hgDAF-12 ag 11*.
C=CCN1[C@H](CC(C)C)COc2cccc(F)c2S1(=O)=O was read as hcDAF-12 act 0, DAX1 inh-2 -1, ssDAF12 agonist -1 and hgDAF-12 ag 0.
For O=c1nc2c(O)cccn2c2c1c(=O)[nH]c1ccccc12 the results were DAX1 inh-1 1, hcDAF-12 act 3, DAX1 inh-2 1, ssDAF12 agonist -1 and hgDAF-12 ag -1.
Screening O=c1c([N+](=O)[O-])cccn1Cc1cccc(Br)c1 returned DAX1 inh-1 1, hcDAF-12 act -1, DAX1 inh-2 0, ssDAF12 agonist -1 and hgDAF-12 ag -1.
Screening CCOc1ccc(/C=N/OCC(=O)Nc2cc(C)on2)cc1 returned DAX1 inh-1 0, hcDAF-12 act -2, DAX1 inh-2 0, ssDAF12 agonist 1.6* and hgDAF-12 ag -4.
COc1ccccc1NC(=O)CSc1nc2nccnc2c(=O)n1Cc1cccs1 was read as DAX1 inh-1 -1, hcDAF-12 act -2, DAX1 inh-2 0, ssDAF12 agonist -1 and hgDAF-12 ag -1.
O=C(CCc1nc2ccccc2c(=O)[nH]1)NCc1ccco1 was read as DAX1 inh-1 5.4*, hcDAF-12 act 1, DAX1 inh-2 1, ssDAF12 agonist -1 and hgDAF-12 ag -4.
`O=C(c1ccc([N+](=O)[O-])cc1)N1CCSC1c1ccccc1Cl` (configuration not stated) gave DAX1 inh-1 1, hcDAF-12 act 1, DAX1 inh-2 1, ssDAF12 agonist -2 and hgDAF-12 ag -1.
Screening Fc1ccc(CC2CCN(c3ncnc4sccc34)CC2)cc1 returned hcDAF-12 act -6, ssDAF12 agonist -3 and hgDAF-12 ag -7.
`O=C1N=c2ccccc2=C1c1c(O)n(-c2cccc(F)c2)[nH]c1=O` gave DAX1 inh-1 1, hcDAF-12 act 2, DAX1 inh-2 0, ssDAF12 agonist 0 and hgDAF-12 ag -1.
`O=C(NCCN1C(=O)S/C(=C\c2ccccc2F)C1=O)C1=COCCO1` gave DAX1 inh-1 -3, hcDAF-12 act 0, DAX1 inh-2 -6, ssDAF12 agonist -1 and hgDAF-12 ag 4.
O=C(NC1CCN(Cc2ccccc2)CC1)C1CCCN(c2nnc(-n3cccc3)s2)C1 (configuration not stated) was read as DAX1 inh-1 0, hcDAF-12 act 3, DAX1 inh-2 2, ssDAF12 agonist 0 and hgDAF-12 ag 11*.
For CCN(CC)CCN1C(=O)C(O)=C(C(C)=O)C1c1ccccc1[N+](=O)[O-] (configuration not stated) the results were DAX1 inh-1 1, hcDAF-12 act 6.3*, DAX1 inh-2 0, ssDAF12 agonist 1.4* and hgDAF-12 ag 1.
`COc1cccc(CNC(=O)c2cc(C3CC3)nc3c2cnn3C(C)C)c1` gave DAX1 inh-1 0, hcDAF-12 act -1, DAX1 inh-2 -3, ssDAF12 agonist -1 and hgDAF-12 ag -1.
`CC(C)C(OC(=O)c1ccccc1)c1nccc2ccccc12` (configuration not stated) gave DAX1 inh-1 4.2*, hcDAF-12 act 5, DAX1 inh-2 1, ssDAF12 agonist 0 and hgDAF-12 ag 4.

Compound activity deposited in PubChem by The Scripps Research Institute Molecular Screening Center.
